VP16 counter: VP16 counterscreen qHTS for inhibitors of ROR gamma transcriptional activity | hit rate 3.5% among 310,000 | Potency, µM (doses to about 53.6 µM), usual class: inhibitors | Drosophila S2 Gal4-VP16 UAS-luciferase, luminescence, 20 h;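 further: Gal4-VP16 expression switched on by copper sulfate through the metallothionein promoter; nearly all actives have a fitted effect of over 50% in size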
KinaseGlo FLuc: Counterscreen for Luciferase (Kinase-Glo TM) Inhibition; Potency, µM (doses to about 38.3 µM), actives largely listed as inhibitors; Kinase-Glo luciferase, ATP luminescence, 8 min; Luciferin 4-monooxygenase (Photuris pensylvanica), Q27757; hit rate 0.28% among 200,000; AID 1379, 2008; further: nearly all actives have a fitted effect of over 60% in size
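Luminescence was the read-out, taken after 8-minute incubation at ambient temperature. Luciferase turned over luciferin with 10 uM ATP in imidazole pH 7.2 buffer containing KCl, MgCl2, Tween 20 and BSA.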
RORg inh: qHTS for inhibitors of ROR gamma transcriptional activity; Nuclear receptor ROR-gamma (Mus musculus), P51450; Drosophila S2 Gal4-RORgamma UAS-luciferase reporter, 20 h; Potency, µM (series often up to 53.6 µM), hits mostly inhibitors; hit rate 5.4% among 310,000; further: nearly all actives have a fitted effect of over 60% in size
Target sequence (P51450 whole entry, looked up, the tested form may be a part): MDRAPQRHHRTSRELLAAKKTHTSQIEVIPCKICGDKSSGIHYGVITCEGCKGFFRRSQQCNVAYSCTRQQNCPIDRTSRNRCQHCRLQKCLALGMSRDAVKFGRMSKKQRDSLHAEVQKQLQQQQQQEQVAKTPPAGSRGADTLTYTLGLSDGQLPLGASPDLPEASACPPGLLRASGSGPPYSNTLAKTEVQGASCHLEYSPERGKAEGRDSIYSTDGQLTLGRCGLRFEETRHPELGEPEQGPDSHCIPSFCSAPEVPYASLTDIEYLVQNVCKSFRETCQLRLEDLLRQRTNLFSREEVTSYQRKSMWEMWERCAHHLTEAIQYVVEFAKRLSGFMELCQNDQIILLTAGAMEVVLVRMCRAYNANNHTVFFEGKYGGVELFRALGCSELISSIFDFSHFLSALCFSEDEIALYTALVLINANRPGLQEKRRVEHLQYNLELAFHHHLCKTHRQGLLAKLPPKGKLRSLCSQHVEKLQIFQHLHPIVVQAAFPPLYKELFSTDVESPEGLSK
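Using a luciferase readout, inhibitors were identified by reduced reporter activity in Drosophila cells coexpressing a copper-inducible Gal4–ROR gamma fusion and UAS-driven Photinus luciferase, incubated 20 hr after 700 uM copper sulfate.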
Numbers stand for hits; 0 = inactive; ? = inconclusive; - = not tested or not shown; [ ] = remark or other dose. This is a sample that favours compounds with a hit; in the whole collection about 6.2% have one here. The call rests on the fitted dose curve; in most records, active means well fitted curve in the direction sought with a large enough effect; inconclusive means small, poorly fitted or top-dose-only effect, or another doubt; inactive means no such curve, though single readings can be large; an effect the other way counts as inactive or inconclusive.

SMILES | VP16 counter | KinaseGlo FLuc | RORg inh
OCl | 0 | - | 0
O=C(Nc1nc2ccc(Br)cc2s1)c1ccco1 | 0 | - | 0
O=C1CSC(c2cccnc2)N1Cc1cccnc1 (stereo not given) | 0 | - | 0
COc1cccc(CN2CCNC(=O)C2CC(=O)N(Cc2cnn(C)c2)C(C)C)c1 (stereo not given) | 0 | 0 | 0
CCOc1ccc(/C=N/Nc2cc(N3CCOCC3)nc(C)n2)c(O)c1 | 11.2µM | - | 7.08µM
Cc1ccc(NC(=S)NC2CCCCC2)cc1S(=O)(=O)N(C)C | ? | 0 | 13µM
COc1ccc(C(=O)N2CCC3(CC2)CN(C(=O)Nc2ccccc2)C3)cc1 | 0 | 0 | 0
CCOc1cccc(/C=N/NC(=O)C2CCCC2)c1O | 0 | - | 0
COc1cc2c(cc1OC)-c1cc(=Nc3c(C)cc(C)cc3C)n(C)c(=O)n1CC2 | 0 | 0 | 0
Cc1ccc(S(=O)(=O)Nc2cccc3ccc(C)nc23)cc1 | ? | - | 3.2µM
Brc1ccc(OCc2nc(-c3ccccn3)n[nH]2)cc1 | ? | 0 | 14.1µM
Cc1cc(=O)[nH]c(N/N=C2/CCCC/C2=C\c2ccccc2)n1 | 18µM | - | 6.3µM
NC(=O)c1ccccc1NC(=O)CN1CCCCCC1 | 0 | - | ?
Cc1ccccc1-c1nc2ccccc2[nH]1 | 0 | 0 | 0
CCOC(=O)/C(=C/c1ccc(OC(=O)c2ccncc2)cc1)C(C)=O | 0 | 0 | ?
C/C(CC(=O)Nc1ccc(OCc2ccccc2)cc1)=N\NC(=O)C(=O)Nc1cccc(C)c1 | ? | 0 | 0
COc1cccc(CNC(=O)CN2CCC(c3nc4ccc(C)cc4[nH]3)CC2)c1 | 0 | 0 | 0
COC(=O)N1C(C)=Cc2ccccc2C1CC(C)=O (stereo not given) | 0 | 0 | 0
O=C(Nc1cc(C(F)(F)F)ccc1Cl)c1cccnc1 | 0 | - | 0
O=C(Cc1ccccc1)Nc1scc(-c2ccccc2)c1C(=O)N1CCOCC1 | 0 | 0 | 0
COc1cccc(CN(Cc2ccco2)C(c2ccc(F)cc2)c2nnnn2C(C)(C)C)c1 (stereo not given) | 2.82µM | 0 | 0
CCCC(=O)NC(c1ccco1)c1cc([N+](=O)[O-])c2cccnc2c1O (stereo not given) | 5.01µM | 0 | 5.62µM
CCOc1cccc(/C=N/Nc2ccc(S(=O)(=O)N(CC)CC)cn2)c1O | 3.16µM | 0 | 1µM
CCOC(=O)c1c(Cc2cccc(Cl)c2)c[nH]c1C | ? | 0 | ?
Cc1ccnc(NC(=O)C2CCC(CNc3c(N4CCCC4)c(=O)c3=O)CC2)c1 (stereo not given) | 0 | 0 | 0
SMILES | VP16 counter | KinaseGlo FLuc | RORg inh
COC(=O)C1=NN(C(=O)c2cccc(Cl)c2)C(O)(C(C)(C)C)C1 (stereo not given) | ? | 0 | 5µM
COc1ccc(N2C(=S)NC(C)(C)CC2(C)c2ccc(OC(C)=O)cc2OC(C)=O)cc1 (stereo not given) | ? | 0 | 10µM
Cc1cc(C)c(S(=O)(=O)Nc2cccc3nsnc23)c(C)c1 | 0 | 0 | 0
O=C(COc1ccccc1[N+](=O)[O-])Nc1cccc(C(=O)Nc2ccccc2C(=O)O)c1 | 0 | - | 0
CC(=O)c1ccc(OCc2cc(C(=O)NCCn3nc(C)cc3C)no2)cc1 | 0 | - | ?
COc1ccc(C(=O)NN=C(Cc2ccccc2)Cc2ccccc2)cc1OC | ? | 0 | 11.2µM
COC(=O)Cn1c(=NC(=O)CCS(=O)(=O)c2ccccc2)sc2c(OC)ccc(OC)c21 | 0 | - | 0
Cc1cnn(CCC(=O)NNC(=S)NCC(C)C)c1 | 3.2µM | 0 | 0.56µM
CCC(=O)NC(=S)Nc1ccc(N2CCOCC2)cc1 | 0 | 0 | 0
O=C(c1sc2cccc(F)c2c1Cl)N1CCN(c2ncccn2)CC1 | 0 | 0 | 0
COc1cccc(/C=N/Nc2nnc(C)n2N)c1O | 3.16µM | - | 2.24µM
COc1ccc(CCNC(=O)CSc2nnc(CNc3ccc(Cl)cc3)o2)cc1OC | 0 | 0 | 0
CC(C)(C)C(=O)Nc1nnc(Cc2ccccc2)s1 | 0 | 0 | 13µM
COc1ccc(CN2CC(C(=O)NCCc3ccc(C)cc3)CC2=O)cc1 (stereo not given) | 0 | 0 | 0
